High-throughput results (PubChem)
An excerpt weighted towards active compounds, which were near 17% of everything screened.
HepG2 viability: qHTS for Inhibitors of TGF-b: Cytotox Counterscreen. HepG2 CAGA-GFP viability, ATP luminescence, 18 h. Potency, µM (doses to about 46.1 µM), actives largely listed as cytotoxic. actives 0.76% (n = 410,000). AID 588856, 2011
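CellTiter-Glo luminescence gave cytotoxicity after 18 hours at 37 degrees C. The cells were HepG2 CAGA-GFP in 1% FBS DMEM, stimulated with 500 pg/mL TGF-beta after compound addition. %Activity was normalised to no-cell wells (complete cell-killing) and DMSO (no toxicity), and curves were fitted and classified.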
S2 tox: Viability Counterscreen for Primary qHTS for Inhibitors of ATXN expression; S2 cells (HEK-293 line with an ATXN2-luciferase reporter) viability, CellTiter-Fluor protease fluorescence, 24 h; Potency, µM (series often up to 56.7 µM), actives largely listed as cytotoxic; actives 0.49% (n = 400,000); AID 651635, 2014; further: nearly all actives have a fitted effect of over 40% in size
TGFb SMAD3 inh: qHTS for Inhibitors of TGF-b | HepG2 CAGA-GFP TGF-b/SMAD3 reporter, GFP fluorescence, 18 h; TGF-beta stimulated, 500 pg/mL final | Potency, µM (doses to about 46.1 µM), usual class: inhibitors | actives 1.2% (n = 410,000); further: nearly all actives have a fitted effect of over 65% in size
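Using HEPG2 CAGA-GFP reporter cells at 1000 cells/well, we pinned test compounds, stimulated with recombinant TGF-beta (500 pg/mL final) and measured total well GFP after 18 h.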
DT40 TDP1 no CPT: qHTS for Inhibitors of human tyrosyl-DNA phosphodiesterase 1 (TDP1): qHTS in cells in absence of CPT; DT40 Tdp1-/- hTDP1 cells, no CPT, ATP luminescence, 48 h; actives 15% (n = 420,000); Potency, µM (top dose mostly 46.2 µM), actives largely listed as inhibitors; further: nearly all actives have a fitted effect of over 55% in size
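Growth kinetics read by CellTiter-Glo luminescence after ≥48 hr at 37 °C. Cells: DT40 Tdp1-/- stably carrying human TDP1, 400 per well, compound exposure in the absence of CPT (DMSO vehicle).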
DT40 TDP1 CPT: qHTS for Inhibitors of human tyrosyl-DNA phosphodiesterase 1 (TDP1): qHTS in cells in presence of CPT; chicken DT40 Tdp1-/-;hTDP1 cells + 20 nM CPT, ATP luminescence, 48 h; actives 12% (n = 420,000); Potency, µM (series often up to 46.2 µM), actives largely listed as inhibitors; AID 686979, 2013; further: nearly all actives have a fitted effect of over 55% in size
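Cell growth measured by CellTiter-Glo luminescence after a minimum 48 h, 37 C compound exposure with 20 nM CPT in Tdp1-knockout DT40 cells stably expressing hTDP1, seeded 400/well; qHTS titration format.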
ATXN2 expr inh: Primary qHTS for Inhibitors of ATXN expression. HEK-293 ATXN2-luciferase reporter, luminescence, 24 h. Potency, µM (top dose mostly 57 µM), actives largely listed as inhibitors. actives 0.72% (n = 360,000); further: nearly all actives have a fitted effect of over 55% in size
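ATXN2-luciferase reporter cells (luciferase flanked by upstream and downstream ATXN2 gene portions) were treated 24 h at 37 °C with compounds at up to 57 uM. SteadyGlo luminescence gave expression; GF-AFC fluorescence gave viability.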
Hits are given with their value; – = inactive; ? = inconclusive; · = no result given. The call rests on the fitted dose curve; in most records, active means well fitted curve in the direction sought with a large enough effect; inconclusive means small, poorly fitted or top-dose-only effect, or another doubt; inactive means no such curve, though single readings can be large; an effect the other way counts as inactive or inconclusive.

SMILES	HepG2 viability	S2 tox	TGFb SMAD3 inh	DT40 TDP1 no CPT	DT40 TDP1 CPT	ATXN2 expr inh
CC1(C(=O)NCc2ccccc2Br)CCN1Cc1ccc2ccccc2c1 (centres undefined)	–	–	?	?	21µM	–
Cc1ccc(NS(=O)(=O)c2ccccc2Cl)c2c1CC(C)(C)O2	–	–	–	14µM	20µM	–
CC(NC(=O)Nc1ccc(Cl)cc1)c1ccccc1 (centres undefined)	–	–	?	26µM	?	·
CCN(C[C@H]1N[C@@](CC)(C(=O)OC)[C@H]2C(=O)N(C)C(=O)[C@@H]12)C(=O)Nc1ccccc1	–	–	–	–	–	–
CSc1ncccc1C(=O)N1CCCC(N2CCN(c3ccccc3C)CC2)C1 (centres undefined)	–	–	–	9.2µM	16µM	·
Cc1ccc(NC(=O)Cn2c(=O)n(Cc3ccco3)c(=O)c3sc4ccccc4c32)c(C)c1	–	–	?	–	?	–
COC(=O)c1ccc(NC(=O)CC2C(=O)N(c3cccc(OC)c3)C(=O)N2Cc2cccc(OC)c2)cc1 (centres undefined)	–	·	–	14.6µM	?	·
Cc1ccc2c(c1)COc1c3ccc(C(=O)N[C@@H](CO)C(C)C)cc3nn1-2	–	–	–	18µM	23µM	–
Cc1ccc(CN(Cc2ccco2)C(=O)c2ccccc2Cl)o1	–	·	–	?	23.1µM	·
COc1ccc(S(=O)(=O)Nc2ccc(Cc3ccncc3)cc2)cc1OC	–	–	–	15µM	12µM	–
CC(C)Oc1ccc(F)cc1-c1cc(C(=O)Nc2ccc(C(C)(C)C)cc2)[nH]n1	–	?	?	3.3µM	6.5µM	–
COc1ccc(OC)c(/C=C2\Cc3ccccc3C2=O)c1	–	·	–	?	?	·
O=C(CSc1ccccc1)NC1CC1	–	–	–	–	–	·
CC(C)CC(=O)Nc1ccc2nc(SCC(=O)N3CCc4ccccc43)sc2c1	–	–	–	2.9µM	5.2µM	–
CC(=O)OCC1OC(Sc2cccc3cccnc23)C(OC(C)=O)C(OC(C)=O)C1OC(C)=O (centres undefined)	–	–	–	?	?	–
Cc1occc1-c1nnc(SCC(=O)O)n1-c1ccccc1	–	–	–	–	–	·
CCN1CC(CN(C)Cc2cn(-c3ccc(C)cc3)nc2-c2cccc(C)c2)CC1=O (centres undefined)	–	–	?	15µM	?	–
O=c1c(-c2ccccc2)nc2cncnc2n1Cc1ccc(F)cc1	·	·	·	20.6µM	?	·
Cc1cccc(C(=O)N2CC(=O)Nc3ccc(F)cc3C2c2ccc(F)cc2)c1 (centres undefined)	–	?	–	?	–	–
O=C(NCc1ccccc1)C(c1ccccc1F)n1c(=O)c(-c2ccco2)nc2ccccc21 (centres undefined)	·	·	·	21µM	?	·
O=C1CC(=O)Nc2cc(S(=O)(=O)N3CCOc4ccccc43)ccc2N1	–	–	–	–	–	–
CCOC(=O)/C=C1\SCC(=O)N1CC(=O)N1CCOCC1	–	–	–	–	–	·
O=C1CCCC2=C1C(c1cccs1)n1nc(SCc3ccccc3F)nc1N2 (centres undefined)	–	–	?	23.1µM	11.6µM	–
